# Compound activity: PubChem, National Center for Advancing Translational Sciences (NCATS)
# VACV mCherry inh: vaccinia inhibition (mCherry reporter). Vaccinia virus mCherry reporter infection, fluorescence. Potency, µM (titrated, usually from 36.5 µM), without a hit: at the top dose activity change, negative = inhibition, most hits filed as inhibitors. 0.63% of 310,000 active. AID 720579; calls by dose curve; tested in A549 cells; note: nearly all actives have a fitted effect of over 35% in size
# AMA1-RON2 inh: AMA1-RON2 (P. falciparum) interaction inhibition; AlphaScreen AMA1-biotinylated RON2 peptide binding; Potency, µM (series often up to 58.2 µM), without a hit: top-dose activity change, negative = inhibition, most hits filed as inhibitors; 0.2% of 360,000 active; AID 720542;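 note: 0% = vehicle wells and -100% = peptide control; nearly all actives have a fitted effect of over 45% in size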
#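 AMA1 (3D7) with his tag at 25 nM final met compounds first, then biotinylated RON2 peptide at 25 nM; detection used donor plus acceptor beads, 10 µg/mL apiece, read by AlphaScreen after 30 min at room temperature.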
# Pf growth 96h: P. falciparum growth inhibition at 96 hour, primary screen for plastid delayed-death inhibitors. P. falciparum luciferase reporter growth, 96 h. Potency, µM (titrated, usually from 28.7 µM), for the others: at the highest dose activity change, negative = inhibition, actives largely listed as inhibitors. 6.9% of 320,000 active. AID 504834
#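 96 h incubation, 37 C, 5% CO2, of luciferase-reporter P. falciparum-infected RBCs (2% hematocrit, 0.05% parasitemia final) with test compounds; endpoint luminescence.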
# VACV Venus inh: vaccinia inhibition (Venus reporter). Vaccinia virus Venus reporter expression, fluorescence. Potency, µM (top dose mostly 36.5 µM), inactives show at the highest dose activity change, negative = inhibition, usual class: inhibitors. 0.46% of 330,000 active. AID 720580; calls by dose curve; tested in A549 cells; note: nearly all actives have a fitted effect of over 30% in size
# Pf growth 48h: inhibits P. falciparum growth in the first generation, 48 h; P. falciparum luciferase growth in erythrocytes, 48 h; Potency, µM (titrated, usually from 28.7 µM), without a hit: at the top dose activity change, negative = inhibition, hits mostly inhibitors; 5.9% of 310,000 active; AID 504832
#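 Growth was read as firefly luciferase luminescence after a 48 h, 37 C, 5% CO2 exposure of compounds to reporter-bearing P. falciparum cultures (0.1% parasitemia, 2% hematocrit final) in Albumax-supplemented RPMI 1640.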
# Starred values were filed as active, the others as inactive; i = inactive; ? = inconclusive; nt = not tested or not shown; [ ] = another dose, or the depositor's remark. Only some compounds are listed: those with a hit (about 8.7% of all), similar ones and a draw of the others. Unless noted, calls come from the whole dose curve; as a rule, active = well fitted curve in the direction sought with a large enough effect; inconclusive = small, poorly fitted or top-dose-only effect, or another doubt; inactive = no such curve, though single readings can be large; an effect the other way counts as inactive or inconclusive. Unless noted, % is set by controls: 0 for no effect and ±100 for the full control effect; potency is the fitted concentration of half-maximal effect.
SMILES,VACV mCherry inh,AMA1-RON2 inh,Pf growth 96h,VACV Venus inh,Pf growth 48h
CCCNC(=O)CCc1nnc2ccc(N3CCN(c4cccc(OC)c4)CC3)nn12,-11%,nt,nt,-9%,nt
COc1ccc(CNCC(O)(c2ccc(Cl)cc2)c2ccc(Cl)cc2)cc1,nt,-5%,1µM*,nt,1.2µM*
CCCCc1cc(O)c(CCCC)c(O)c1,nt,-2%,198%,?,?
Cc1cccc(N2C(=O)N3[C@@H]4c5ccccc5OC[C@@H]4[C@@H](c4ccccc4)[C@@]3(C)C2=O)c1,i,-8%,?,-21%,?
c1coc(Cn2c(SCc3nc4ccccc4[nH]3)nnc2-c2cccs2)c1,nt,-8%,10µM*,nt,-22%
CCN1C(=O)/C(=C\N2CCCCCC2)SC1=S,-20%[1.46 µM],-21%,12µM*,-12%,?
O=C(Nc1ccccc1F)c1oc2ccccc2c1NC(=O)C12CC3CC(CC(C3)C1)C2,-6%,nt,nt,-8%,nt
CCOC(=O)c1cc(-c2ccccc2)n(CCC(=O)NC(C)CC)c1C (stereo not drawn),nt,-2%,4.1µM*,nt,?
COc1cc(NC(=O)C/C(C)=N/NC(=O)C2CCCCC2)c(OC)cc1Cl,-24%,16%,?,-2%,-1%
Oc1ccc(Cl)cc1CNc1ccccn1,i,-3%,10µM*,-17%,?
COC(=O)C1=C(C)N(Cc2ccccc2)C(=NCCc2c[nH]c3ccccc23)N[C@H]1c1cccc(F)c1,?,-30%,nt,13µM*,nt
CCc1ccc(C2C(C#N)=C(N)C(C#N)(C#N)C3=CCC(C(C)(C)C)CC32)cc1 (stereo not drawn),nt,39%,13µM*,nt,13µM*
COc1ccc(CNCC(O)(c2ccccc2)c2ccc(F)cc2)cc1 (stereo not drawn),i,19%,?,-7%,5.2µM*
COc1ccc(N=C2SC(CC(=O)Nc3ccccc3OC)C(=O)N2Cc2ccco2)cc1 (stereo not drawn),?,0%,?,-24%,-78%
CCOc1ccc(CCNC(c2nnc(-c3ccccc3)o2)c2ccccc2Cl)cc1OCC (stereo not drawn),-26%,nt,nt,-23%,nt
CCCCOC(=O)Nc1cc(C(=O)OC)ccc1C(=O)OC,-13%,40%,?,-15%,10µM*
CCCNC(=O)CCc1cc(C(C)(C)C)c(O)c(C(C)(C)C)c1,-18%,-8%,?,-17%,?
CCC(C(=O)Nc1cccc(OC)c1)n1nc(C)c2c(C)n(-c3ccccc3)nc2c1=O (stereo not drawn),i,-10%,38%,-19%,?
Cc1cc(C)c(C(=O)N(C)C2CCCN(Cc3ccccc3F)C2)o1 (stereo not drawn),nt,-8%,-27%,nt,?
NCCCN(Cc1ccc(Cl)c(Cl)c1)c1ccccn1,-1%,nt,nt,-20%,nt
COc1ccc(-n2nc(C(=O)NCC(=O)N3CCCCCC3)c3ccccc3c2=O)cc1OC,-25%,12%,2.9µM*,-9%,-29%
COc1ccc(NC(=O)CNC(=O)c2nn(-c3ccc(OC)c(Cl)c3)c(=O)c3ccccc23)c(OC)c1,i,1%,-30%,-9%,9.3µM*
CCN(CC)S(=O)(=O)c1ccc(-c2nnc(SCC(=O)N3c4ccccc4CC3C)n2CC)cc1 (stereo not drawn),-19%,-11%[11.6 µM],-1%,-11%,1%
COc1ccc(-c2nc3ccccc3n3c(-c4ccccc4)c4c(=O)n(C)c(=O)n(C)c4c23)cc1OC,-13%,nt,nt,-1%,nt
CCCCOc1ccc(S(=O)(=O)NCc2csc(C)n2)cc1,?,1%,10µM*,-27%,-8%
O=C1CN(C(=O)CSc2nnnn2-c2ccc(Cl)cc2)c2ccccc2N1,i,17%,54%,-10%,4.7µM*
COc1cccc(OC)c1OCCCCN1CCCCC1,nt,?,13µM*,nt,?
CC(=O)Oc1cccc2c1C(=O)C1CC=CC(OC(C)=O)C1C2=O (stereo not drawn),-14%,32µM*,nt,10%,nt
COc1cn(CC(=O)Nc2ccccc2)c(CN2CCCCC2)cc1=O,-6%,nt,nt,-4%,nt
